A selection: hits, their analogues and other compounds. The true share with any hit is near 4.7%.
ATG4B inh: blocks human ATG4B protease cleavage of LC3 substrate. Q9Y4P1. ATG4B cleavage of LC3-PLA2, NBD-HPC fluorescence, 1 h. inhibition, % at 8.33 µM. 340,000 tested, 0.51% active. AID 504462; in the data active means inhibition above about 40%
Target sequence (Q9Y4P1 whole entry, looked up): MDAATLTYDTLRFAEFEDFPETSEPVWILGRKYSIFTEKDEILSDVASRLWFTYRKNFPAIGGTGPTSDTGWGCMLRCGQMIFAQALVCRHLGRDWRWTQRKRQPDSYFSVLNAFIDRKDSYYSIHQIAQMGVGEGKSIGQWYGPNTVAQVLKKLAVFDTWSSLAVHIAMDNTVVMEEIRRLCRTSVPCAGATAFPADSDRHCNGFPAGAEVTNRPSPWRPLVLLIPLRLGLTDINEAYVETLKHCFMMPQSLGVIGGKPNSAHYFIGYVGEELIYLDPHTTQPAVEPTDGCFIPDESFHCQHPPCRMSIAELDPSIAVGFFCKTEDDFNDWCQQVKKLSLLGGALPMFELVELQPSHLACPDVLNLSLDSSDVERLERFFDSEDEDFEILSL
PfHsp90 set2: reduces growth (ATP signal) of yeast expressing P. falciparum Hsp90; 310,000 tested, 0.32% active; S. cerevisiae expressing PfHsp90, BacTiter-Glo ATP, 48 h; yeast lacking PDR1 and PDR3 efflux regulators; AID 504621; inhibition, % at 9.4 µM;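 active means every replicate shows inhibition above about 80%, whatever the replicate mean, limit read from the data; inconclusive means mean inhibition reaches the set limit but some replicate falls short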;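 further: 0% = DMSO neutral controls and 100% = 20 µM radicicol positive controls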
tim10-1 inh: growth inhibitors of tim10-1 mutant yeast. inhibition, % at 20 µM. AID 463190. 330,000 tested, 2.2% active. S. cerevisiae tim10-1 ts strain growth, BacTiter-Glo, 24 h;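 active means inhibition of at least 40%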;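 further: mutant grown at 25 °C; 0% = DMSO wells with yeast and 100% = wells holding no yeast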
tim23-1 inh: inhibits growth of tim23-1 mutant yeast; 330,000 tested, 1.3% active; S. cerevisiae tim23-1 growth, BacTiter-Glo luminescence, 24 h; AID 463212; inhibition, % at 20 µM;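 active means growth inhibition of the mutant yeast at or above 50%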;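 further: temperature-sensitive mutant grown at 25 °C; plate controls were DMSO-treated mutant yeast for no effect and medium wells lacking yeast for full effect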
SKKanGAS inh: SKKanGAS growth inhibition. S. pyogenes SKKanGAS, kanamycin growth, BacTiter-Glo, 6 h. inhibition, % at 7.5 µM. 300,000 tested, 1.3% active. AID 1662;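 active means mean replicate score, as percent of positive control median, at least 50; inconclusive means mean below 50 but one replicate at or above 50; inactive means mean and every replicate below 50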;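 further: strain carries kanamycin resistance gene driven by streptokinase promoter and grows in 40 µg/ml kanamycin; loss of luminescence reflects streptokinase promoter inhibition or plain growth inhibition; 0% = median of DMSO wells and 100% = positive control at its reference dose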
TIM10 inh: growth inhibitors of TIM10 yeast strain; S. cerevisiae TIM10 strain growth, BacTiter-Glo luminescence, 24 h; inhibition, % at 10 µM; 330,000 tested, 1.4% active; AID 463195;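 active means inhibition of 40% or more at the single tested concentration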;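 further: wild-type TIM10 isogenic control strain grown at permissive 25 °C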
tim10 confirm: TIM10 yeast growth inhibition, confirmed. inhibition, % at 10 µM. S. cerevisiae tim10 strain growth, BacTiter-Glo luminescence, 24 h. AID 463215. shares compounds with TIM10 inh. 4,600 tested, 63% active;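 active means inhibition of yeast growth at or above a set limit in either of two replicates at 10 µM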;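 further: this counterscreen used the strain with wild-type TIM10; 0% = yeast with DMSO and 100% = medium wells lacking yeast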
tim23-1 conf: tim23-1 yeast growth inhibition, confirmed; shares compounds with tim23-1 inh; 4,400 tested, 83% active; inhibition, % at 20 µM; AID 463218; S. cerevisiae tim23-1 growth, BacTiter-Glo luminescence, 24 h;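 active means inhibition above about 39% in either of two replicate wells at 20 µM, limit read from the data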;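 further: temperature-sensitive tim23-1 mutant grown at 25 °C; 0% = DMSO wells with yeast and 100% = medium wells without yeast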
* = called active by the depositor; ? = inconclusive; . = not tested or not shown; ! = a repeat was not active.

SMILES | ATG4B inh | PfHsp90 set2 | tim10-1 inh | tim23-1 inh | SKKanGAS inh | TIM10 inh | tim10 confirm | tim23-1 conf
Cc1ccc2c(C(=O)CN3CCCCC3)c(C)[nH]c2c1 | -4 | -38 | 13 | 6 | -5 | -14 | . | .
N/C(Cc1ccc(Cl)cc1)=N\OC(=O)C1CCCCC1 | 13 | -12 | 29 | 79* | 0 | 87* | -12 | 53*
O=C(c1cccc(C(=O)N(c2ccccn2)C2CCCCC2)c1)N(c1ccccn1)C1CCCCC1 | 23 | -22 | 39 | 28 | -18 | 7 | . | .
O=C(NC(=S)NCc1ccccc1Cl)c1cccs1 | 30 | 2 | 16 | 67* | . | 46* | 51* | 52*
COCC(=O)Nc1cc(C(=O)Nc2ccccc2)ccc1Cl | . | . | 31 | 54* | -7 | 42* | 47* | 71*
Cc1ccc(NS(=O)(=O)c2ccc(C(=O)NCC(c3ccco3)N(C)C)cc2)cc1 (stereo unspecified) | 1 | 0 | 22 | 14 | -1 | 4 | . | .
COc1ccc(C(=O)Nc2ccccc2)cc1NC(=O)c1cccs1 | -3 | 3 | 18 | 51* | 0 | 54* | 45* | 74*
O=C(NCCc1cnn(-c2ccccc2)c1)c1cc(COc2c(F)cccc2F)on1 | 7 | 4 | 29 | 52* | -2 | 68* | 53* | 68*
CC[C@]12c3[nH]c4ccc(OC)cc4c3CCN1C(=O)C(CC(=O)NCCCn1ccnc1)C[C@@H]2C(=O)N1CCN(C(=O)C2CC2)CC1 (stereo partly specified) | . | 14 | 12 | 30 | . | -12 | . | .
O=C1c2ccccc2C(=O)c2c1ccc(O)c2O | 4 | 13 | . | . | . | . | . | .
Cc1cccc(OCc2nnc(SCC(=O)N3c4ccccc4CC3C)n2C)c1C (stereo unspecified) | 2 | -20 | 39 | 54* | 28 | 44* | -2 | 42*
O=C(Nc1ccc(Cl)cc1)c1cnc(-c2ccccc2)nc1-c1ccccc1 | -8 | 5 | 18 | -4 | 31 | -2 | . | .
O=C(NC1CC1)c1ccc(-c2nc3ccccc3s2)s1 | -2 | . | 10 | 59* | 7 | 53* | 51* | 68*
CC(=O)N1c2ccc(N=Cc3cc(Br)cc(Br)c3O)cc2CC1C (stereo unspecified) | . | . | 35 | 84* | 6 | 73* | 28 | 87*
Clc1ccc2c(NCc3ccccc3)ccnc2c1 | 16 | -2 | -7 | 1 | 0 | -24 | . | .
COc1ccc2c(c1)Sc1ccccc1N2CCN(C)C | -9 | 10 | 12 | 12 | -17 | 4 | . | .
CCN(CC)CCN1C(=O)/C(=C\c2ccc(Cl)c([N+](=O)[O-])c2)SC1=Nc1ccc(OC)cc1 | -9 | -16 | 0 | 66* | 13 | 41* | 35* | 57*
O=C(Nc1cccc2nsnc12)c1cccs1 | -5 | -24 | 16 | 61*! | -3 | 69*! | 58* | 76*
Cc1ccc(S(=O)c2snnc2C)cc1 (stereo unspecified) | -6 | -15 | -1 | 7 | -3 | 13 | . | .
COC(=O)c1cccc(NC(=O)c2ccccc2)c1 | -4 | -2 | -18 | 38 | 15 | 38 | . | .
Cc1cc(NC(=O)c2ccco2)sc1C | -4 | 33 | 0 | 52* | . | 43* | 27 | 59*
C=CCNC(=S)NNC(=O)c1csc(C)c1C | 5 | -2 | 21 | -3 | -1 | -5 | . | .
Cc1ccc(C(=O)Nc2cccc(Oc3ccccc3)c2)o1 | 16 | 10 | 20 | 58* | -2 | 50* | 56* | 77*
CC1(C)CCC[C@]2(C)C(CS(=O)c3ccccc3)=C(C=O)CC[C@@H]12 (stereo partly specified) | 14 | -12 | 29 | 67* | 2 | 49* | 47* | 55*
Cc1ccc(-n2c(-c3ccc(Cl)cc3)n[nH]c2=S)c(C)c1 | 1 | -16 | 24 | 55* | -4 | 47* | 49* | 42*
SMILES | ATG4B inh | PfHsp90 set2 | tim10-1 inh | tim23-1 inh | SKKanGAS inh | TIM10 inh | tim10 confirm | tim23-1 conf
Cn1nc([N+](=O)[O-])c(C(C#N)c2ccccn2)c(Cl)c1=O (stereo unspecified) | -4 | -77 | 11 | -7 | . | -21 | . | .
Cc1nc2ccccc2n1C(=O)c1ccccc1[N+](=O)[O-] | -8 | -14 | 34 | 50 | -5 | 50* | 47* | 40*
CCn1cc(C(=O)NCCCOC)c(=O)c2cc(S(=O)(=O)N3CCC(C)CC3)ccc21 | 2 | -9 | 2 | -6 | 3 | 4 | . | .
O=[N+]([O-])c1cc(C(F)(F)F)ccc1NCCNC(=S)Nc1ccc(Cl)cc1 | 2 | -23 | -32 | 81* | 73* | 56* | 50* | -15
CCC1CCCCN1C(=S)NC(=O)c1cc(Br)ccc1Cl (stereo unspecified) | 1 | -16 | 35 | 58* | . | 53* | 52* | 53*
CCOC(=O)Nc1ccc2nc(N3CCCCCC3)sc2c1 | 2 | 0 | 36 | 50* | -6 | 40* | 40* | -29
CC(c1ccccc1)N1CCn2c(nc3cc(NC(=O)c4cccs4)ccc32)C1 (stereo unspecified) | 7 | 12 | 24 | 53* | -7 | 44* | 32* | 64*
CCOC(=O)c1c(NC(=O)c2cccs2)sc2c1CCCC2 | -14 | -19 | 12 | 16 | -3 | -5 | . | .
CCOCCn1ccc2c(OCC(=O)NCCc3ccc(OC)c(OC)c3)cccc2c1=O | -13 | -12 | 17 | 16 | -10 | 9 | . | .
CCN(CC)C(=O)c1sc2nc(-c3cccs3)cc(-c3cccs3)c2c1N | 0 | 0 | 35 | 53* | 29 | 43* | 35* | 43*
CCO[C@@H]1OC(C(=O)N2CCN(Cc3ccc4c(c3)OCO4)CC2)=C[C@H](c2cn(C(C)=O)c3ccccc23)[C@H]1CCCO | -24 | . | -18 | -5 | 2 | -1 | . | .
CCCCN(Cc1cc2cc(OC)ccc2[nH]c1=O)S(=O)(=O)c1ccc(C)cc1 | 0 | 8 | 26 | 24 | 1 | 9 | . | .
CCCCN(Cc1cc2cc(OC)ccc2[nH]c1=O)C(=O)c1ccco1 | 2 | 73 | 2 | 7 | 0 | -1 | . | .
O=C(NCCO)c1ccc2c3n(nc2c1)-c1ccc(Cl)cc1CO3 | -17 | 6 | 10 | -5 | -8 | 1 | . | .
O=C(CSc1ccccn1)N1CCN(C(=O)CSc2ccccn2)CC1 | -7 | 2 | 3 | 10 | -1 | -9 | . | .
O=C(c1ccc([N+](=O)[O-])o1)N1CCc2ccccc2C1 | 4 | ? | 38 | 59* | 19 | 73* | 73* | 35
Nc1c(C(=O)Nc2ccc(Cl)cc2)sc2nc(N3CCOCC3)c3c(c12)CCCC3 | 1 | -16 | 34 | 22 | 38 | 2 | . | .
Cc1c(C2(O)CCCCC2)[nH]c2ccc(C(F)(F)F)cc12 | 8 | 49 | 39 | 82* | . | 59* | 67* | 65*
COc1ccc(OC)c(Nc2cc3ccccc3c(=O)[nH]2)c1 | 8 | -3 | 25 | 3 | 8 | -5 | . | .

Source: PubChem BioAssay (several laboratories)
